Assay results from the supplement of paper PMC4466140.

B1: unnamed (peptide)
chain: NPNRRAPRRPLSTQH

What follows are binders tested against ScBbc1 (assay: SPOT peptide array binding signal intensity (averaged, normalized) (arbitrary units (background-subtracted, floor 0; scale differs between SH3 domains)); higher = stronger binding of the SH3 domain to the peptide).
How it was run: (§1)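 Cellulose membranes carried synthetic 15-mer peptides with cysteines swapped for serines. These were incubated overnight at 4°C with 10 μg/ml of GST-fused SH3 domains from four yeast species in TBS-based blocking buffer. Binding signal, detected with anti-GST antibody and quantified in Genespotter, is the normalized, background-subtracted spot intensity averaged over replicates, in arbitrary units specific to each domain.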
B1 was tested, and the “SPOT peptide array binding signal intensity” value was 185.

The binders below were run against ScBem1-D1 in the same assay as above.
How it was run: as §1
For B1, the “SPOT peptide array binding signal intensity” value was 28.5.

The binders below were run against ScBzz1-D1 in the same assay as above.
How it was run: as §1
B1 was tested, and the “SPOT peptide array binding signal intensity” value was 30.5.

Each binder was assayed against ScBzz1-D2 in the same assay as above.
How it was run: as §1
B1 was tested, and the “SPOT peptide array binding signal intensity” value was 8.

These binders were tested against ScCyk3 in the same assay as above.
How it was run: as §1
For B1, the “SPOT peptide array binding signal intensity” value was 109.

The binders below were run against ScFus1 in the same assay as above.
How it was run: as §1
In the case of B1, the “SPOT peptide array binding signal intensity” value is reported as 402.

The binders below were run against ScHof1 in the same assay as above.
How it was run: as §1
B1 was tested, and the “SPOT peptide array binding signal intensity” value was 1.25.

These binders were tested against ScHse1 in the same assay as above.
How it was run: as §1
For B1, the “SPOT peptide array binding signal intensity” value was 2480.

The binders below were run against ScLsb1 in the same assay as above.
How it was run: as §1
For B1, the “SPOT peptide array binding signal intensity” value was 65.

Each binder was assayed against ScLsb2 in the same assay as above.
How it was run: as §1
For B1, the “SPOT peptide array binding signal intensity” value was 12.

Each binder was assayed against ScLsb3 in the same assay as above.
How it was run: as §1
In the case of B1, the “SPOT peptide array binding signal intensity” value is reported as 1470.

The binders below were run against ScLsb4 in the same assay as above.
How it was run: as §1
For B1, the “SPOT peptide array binding signal intensity” value was 35.

These binders were tested against ScMyo3 in the same assay as above.
How it was run: as §1
B1 was tested, and the “SPOT peptide array binding signal intensity” value was 20.

What follows are binders tested against ScMyo5 in the same assay as above.
How it was run: as §1
In the case of B1, the “SPOT peptide array binding signal intensity” value is reported as 8.75.

Each binder was assayed against ScNbp2 in the same assay as above.
How it was run: as §1
For B1, the “SPOT peptide array binding signal intensity” value was 4200.

Each binder was assayed against ScPex13 in the same assay as above.
How it was run: as §1
With B1 the “SPOT peptide array binding signal intensity” value was 23.5.

Each binder was assayed against ScRvs167 in the same assay as above.
How it was run: as §1
For B1, the “SPOT peptide array binding signal intensity” value was 46.5.

These binders were tested against ScSho1 in the same assay as above.
How it was run: as §1
In the case of B1, the “SPOT peptide array binding signal intensity” value is reported as 984.

The binders below were run against ScSla1-D1-D2 in the same assay as above.
How it was run: as §1
With B1 the “SPOT peptide array binding signal intensity” value was 1340.

The binders below were run against ScSla1-D3 in the same assay as above.
How it was run: as §1
In the case of B1, the “SPOT peptide array binding signal intensity” value is reported as 7.

Each binder was assayed against SpAbp1-D1 in the same assay as above.
How it was run: as §1
In the case of B1, the “SPOT peptide array binding signal intensity” value is reported as 313.

Each binder was assayed against SpBbc1 in the same assay as above.
How it was run: as §1
B1 was tested, and the “SPOT peptide array binding signal intensity” value was 50.5.

These binders were tested against SpBzz1-D1 in the same assay as above.
How it was run: as §1
With B1 the “SPOT peptide array binding signal intensity” value was 352.

What follows are binders tested against SpBzz1-D2 in the same assay as above.
How it was run: as §1
In the case of B1, the “SPOT peptide array binding signal intensity” value is reported as 32.2.

What follows are binders tested against SpCyk3 in the same assay as above.
How it was run: as §1
In the case of B1, the “SPOT peptide array binding signal intensity” value is reported as 1.

These binders were tested against SpHof1 in the same assay as above.
How it was run: as §1
With B1 the “SPOT peptide array binding signal intensity” value was 342.

Each binder was assayed against SpHof1-2 in the same assay as above.
How it was run: as §1
With B1 the “SPOT peptide array binding signal intensity” value was 8.5.

These binders were tested against SpHof1-3 in the same assay as above.
How it was run: as §1
With B1 the “SPOT peptide array binding signal intensity” value was 166.

The binders below were run against SpHse1 in the same assay as above.
How it was run: as §1
For B1, the “SPOT peptide array binding signal intensity” value was 1390.

These binders were tested against SpLsb1 in the same assay as above.
How it was run: as §1
B1 was tested, and the “SPOT peptide array binding signal intensity” value was 11.

Each binder was assayed against SpLsb4 in the same assay as above.
How it was run: as §1
B1 was tested, and the “SPOT peptide array binding signal intensity” value was 906.

The binders below were run against SpMyo1 in the same assay as above.
How it was run: as §1
For B1, the “SPOT peptide array binding signal intensity” value was 84.5.

These binders were tested against SpNbp2 in the same assay as above.
How it was run: as §1
With B1 the “SPOT peptide array binding signal intensity” value was 498.

These binders were tested against SpPex13 in the same assay as above.
How it was run: as §1
In the case of B1, the “SPOT peptide array binding signal intensity” value is reported as 48.5.

The binders below were run against SpRvs167 in the same assay as above.
How it was run: as §1
With B1 the “SPOT peptide array binding signal intensity” value was 17.

Each binder was assayed against SpSla1-D1-D2 in the same assay as above.
How it was run: as §1
In the case of B1, the “SPOT peptide array binding signal intensity” value is reported as 1.

The binders below were run against SpSla1-D3 in the same assay as above.
How it was run: as §1
For B1, the “SPOT peptide array binding signal intensity” value was 32.
